# From PubChem
# Most compounds without a hit are left out; they make up all but 3.3% or so of the library.
# USP2a block: inhibitors of human ubiquitin-specific protease USP2a. USP2 core, Ub-CHOP2 coupled fluorogenic reporter, 485/531. Potency, µM (titrated, usually from 38.3 µM), inactives show at the highest dose activity change, negative = inhibition, usual class: inhibitors. 0.01% of 330,000 active. AID 463254;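 also: potency is read from the fitted curve at half-maximal effect; plate controls were DMSO wells for no effect and full inhibition by NEM control for full effect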
#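 USP2 core (10nM final) preincubated 30min RT with compound in 20mM Tris-HCl pH 8.0, 2mM CaCl2, 2mM beta-mercaptoethanol, 0.05% CHAPS; 25nM Ub-CHOP2 plus 25nM reporter substrate added, fluorescence (Ex485/Em531) read after 60min.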
# PLK1 PBD block: blocks phosphopeptide binding to human PLK1 polo-box domain; Potency, µM, inactives show max response, negative = inhibition, most hits filed as inhibitors; 2.8% of 360,000 active; Plk1 PBD binding of FITC phosphopeptide, fluorescence polarization; P53350; also: potency is read from the fitted curve at half-maximal effect; series mostly up to about 57 µM; nearly all actives have a fitted effect of over 65% in size
# WRN inhibitor: WRN helicase (human) inhibition. WRN helicase unwinding, fluorescent forked duplex, kinetic. Potency, µM (top dose mostly 114 µM), inactives show top-dose activity change, negative = inhibition, actives largely listed as inhibitors. 0.46% of 360,000 active. AID 651768; also: potency is read from the fitted curve at half-maximal effect; nearly all actives have a fitted effect of over 55% in size
#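 Kinetic red-fluorescence monitoring (525/598 nm) tracks WRN helicase activity after 100 nM fluorophore-quencher forked duplex and 2 mM ATP are added to 20 nM enzyme pretreated 15 min at room temperature with compound.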
# PI5P4K alpha inh: blocks human PI5P4K alpha kinase activity | PI5P4Kalpha enzyme, ADP-Glo luminescence, 60 min; hits give low values | max response, % | 1.2% of 330,000 active | AID 652105; active = max response of -50% or lower; inconclusive = between -30% and -50%; inactive = -30% or higher; also: value at the top dose of about 77 µM
# Target sequence (P48426 whole entry, looked up): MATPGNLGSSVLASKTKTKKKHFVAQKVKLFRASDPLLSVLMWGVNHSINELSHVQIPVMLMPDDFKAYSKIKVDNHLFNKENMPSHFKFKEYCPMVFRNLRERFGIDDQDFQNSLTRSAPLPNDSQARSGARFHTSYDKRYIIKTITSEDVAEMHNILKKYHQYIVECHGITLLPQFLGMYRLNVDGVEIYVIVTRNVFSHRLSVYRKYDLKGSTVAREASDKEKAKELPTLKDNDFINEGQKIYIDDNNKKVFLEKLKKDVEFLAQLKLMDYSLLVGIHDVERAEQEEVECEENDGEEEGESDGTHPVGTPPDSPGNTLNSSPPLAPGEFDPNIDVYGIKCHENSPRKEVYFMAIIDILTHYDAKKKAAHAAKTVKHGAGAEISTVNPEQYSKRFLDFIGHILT
#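 Quantitative HTS of the MLSMR library against PI5P4Kalpha with substrate. ATP added last at 5 microM final; room temperature, 60 minutes. Remaining ATP depleted, ADP converted and read as luminescence.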
# USP1-UAF1 inh: blocks the human USP1/UAF1 deubiquitinase complex; recombinant USP1/UAF1, Ub-Rhodamine cleavage fluorescence; AID 743255; 0.23% of 390,000 active; Potency, µM (highest dose often 57.1 µM), for the others: at the top dose activity change, negative = inhibition, hits mostly inhibitors; O94782; also: potency is read from the fitted curve at half-maximal effect; nearly all actives have a fitted effect of over 60% in size
#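 In this screen, compounds sit with the deubiquitinase complex (1nM) for 15 min at room temperature before Ub-Rho is added at 150nM final. Fluorescence rise is then followed for 6 reads every 60 seconds.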
# Starred values were filed as active, the others as inactive; ? = inconclusive; / = no result shown; [ ] = dose if it differs, or a comment. Unless noted, calls follow the shape of the dose curve; as a rule, active = well fitted curve in the direction sought with a large enough effect; inconclusive = small, poorly fitted or top-dose-only effect, or another doubt; inactive = no such curve, though single readings can be large; an effect the other way counts as inactive or inconclusive. Unless noted, % is scaled to controls: 0 for no effect and ±100 for the full control effect.
SMILES,USP2a block,PLK1 PBD block,WRN inhibitor,PI5P4K alpha inh,USP1-UAF1 inh
O=C1CCC(C(=O)OCC(=O)Nc2ccccc2Br)=NN1,/,5%,-1%,2,-22%
COc1cc2c(cc1OC)C(COc1ccccc1OC)N(C(=O)COc1ccc(Cl)cc1)CC2 (centres undefined),/,/,/,/,-31%
O=C1/C(=C/c2ccccc2Cl)SC(=S)N1CCCC(=O)N(CCO)c1ccccc1,3%,-1%,-10%,8,-30%
Cc1ccccc1NC(=S)NC(=O)/C=C/c1ccco1,2%,21µM*,79µM*,-58*,-5%
CCCc1nn2c(=O)cc(COC(=O)c3ccc(NC(=O)c4cccs4)cc3)nc2s1,/,/,/,/,0%
S=C(Nc1cccc(Cl)c1)N1CCN(c2ccccn2)CC1,-1%,-10%,-1%,5,-10%
Cc1ccc(NC(=O)CSc2nc3[nH]c(=O)cc(O)c3s2)c(Br)c1,1%,-16%,-2%,?,-24%
CCc1ccc(-n2nc(CO)c(C(=O)NCc3ccccn3)n2)cc1,/,/,/,/,2%
CCOC1=C/C(=C/c2c(N)n3nc(CC(=O)N4CCCC4)sc3nc2=O)C=CC1=O,5%,23%,-11%,-55*,-1%
COc1ccccc1CNC(=O)C1CCN(S(=O)(=O)c2ccc3c(c2)CCCN3C(C)=O)CC1,/,/,/,/,-3%
COc1ccc(NC(=S)NNC(=O)CNc2ccc(Cl)cc2)cc1,0%,27µM*,8%,-4,-18%
Cc1oc(-c2nc3ccccc3n2C)cc1C(=O)c1ccccc1,1%,24µM*,-16%,?,-22%
COc1ccc(CCNC(=O)CCCCn2c(=O)c3ccccc3n(Cc3ccc(Cl)cc3)c2=O)cc1OC,/,/,/,/,-10%
[O-][n+]1c2ccccc2[n+]([O-])c2cc(O)ccc21,2%,?,?,-54*,?
O=C(NCCc1csc(-c2cccc(F)c2)n1)c1cccs1,/,/,/,/,-33%
N#CCCn1cc(C(N)=O)c(-c2ccc3ccccc3c2)n1,-1%,27µM*,8%,-8,-9%
CCN(CC(=O)Nc1ccc(NC(C)=O)cc1)C(=O)c1cc2c(s1)CCCCC2,4%,4%,-1%,5,-19%
O=S(=O)(Nc1nc2ccccc2nc1NCc1ccco1)c1ccc(Cl)cc1,4%,?,-15%,-1,-14%
CC(Oc1ccccc1)C(=O)N1CCC2(CC1)Oc1ccc(F)cc1C(=O)C21CC(c2ccccc2)=NO1 (centres undefined),/,21µM*,-3%,-2,12%
NS(=O)(=O)c1ccc(Nc2nc(-c3ccc(F)cc3)cs2)cc1,3%,6%,-6%,2,-21%
Cc1cccn2c(=O)c3cc(C#N)c(=NC(=O)c4ccco4)n(Cc4ccco4)c3nc12,-1%,-14%,-29%[57.1 µM],?,5%
O=c1nc(/C=C/c2cccn2-c2ccc([N+](=O)[O-])cc2)cc(C(F)(F)F)[nH]1,2%,?,?,-69*,-5%
COc1cccc(C(=O)NCC(c2ccc(N(C)C)cc2)N2CCc3ccccc32)c1OC (centres undefined),/,/,/,/,-25%
COc1cc(OC)c(NS(=O)(=O)c2cc(-c3cnc(C)o3)ccc2OC)cc1Cl,/,/,/,/,-24%
O=[N+]([O-])c1ccc(S(=O)(=O)Nc2ccc3c(c2)OCCO3)cc1,5%,24µM*,-2%,-6,-8%
SMILES,USP2a block,PLK1 PBD block,WRN inhibitor,PI5P4K alpha inh,USP1-UAF1 inh
O=C(NN=C1CCCCCCC1)c1ccc(F)cc1,-1%,19µM*,-12%,?,-12%
CCCSc1nnc2c(n1)OC(c1sccc1C)Nc1ccccc1-2 (centres undefined),/,/,/,/,7%
O=S1(=O)CC(O)C(O)CS1 (centres undefined),/,11µM*,-5%,-69*,/
NC1=NC(=O)C(Cc2ccc(F)cc2)S1 (centres undefined),0%,24µM*,-7%,1,-20%
C=CCN1c2ccccc2[C@]23C[C@@H](C(=O)OC)N(C(=O)c4cccs4)C2=NC(C(=O)OC)=C(C(=O)OC)[C@H]13,-9%,-12%,3%,-52*,19%
COc1ccccc1CNC(=O)CSC1=Nc2ccccc2N=C(c2ccc(F)cc2)C1,/,/,/,/,-12%
c1ccc(CCc2nn3c(Cc4ccccc4)nnc3s2)cc1,1%,11µM*,-11%,/,-13%
CCN(CC)C(=O)c1[nH]cnc1C(=O)Nc1ccc(Cl)cc1,1%,-19%,-6%,7,-28%
O=C(COc1ccc(Cl)cc1)Nc1nc(-c2ccncc2)cs1,2%,9.5µM*,3%,-11,-18%
CC(=O)Nc1ccc(C=NNc2ccc(S(=O)(=O)Nc3ccccc3C(=O)O)cc2[N+](=O)[O-])cc1,-2%,21µM*,?,-92*,-14%
CCCc1c(C)[nH]c2ccc(C(=O)O)cc2c1=S,1%,13µM*,25µM*,?,?
CC(=O)N1CCN(C(=S)NC(=O)C23CC4CC(CC(C4)C2)C3)CC1,1%,-5%,-5%,1,1%
Cc1ccc(SCC(=O)NNC(=O)CNC(=O)c2ccccc2F)cc1,0%,-13%,8%,3,-13%
Cc1ccn2cc(-c3cnoc3C)nc2c1,-1%,27µM*,6%,-8,-11%
O=C(O)CCN1C(=O)CC(N2C(=O)/C(=C/c3ccc(Cl)cc3)SC2=S)C1=O (centres undefined),0%,24µM*,-15%,1,-22%
Cc1ccc(Cl)cc1N1CCN(C(=O)c2cc(S(=O)(=O)N3CCCC3)c[nH]2)CC1,/,/,/,/,-7%
O=C(COC(=O)Cn1nnc2ccccc21)Nc1ccccc1Br,-6%,30µM*,2%,-11,-7%
COc1ccc(S(=O)(=O)N2c3ccccc3OCC2CC(=O)O)cc1 (centres undefined),3%,21µM*,2%,-1,-20%
CCOC(=O)Cc1csc(-n2sc3ccccc3c2=O)n1,4%,3µM*,-22%[11.6 µM],-107*,?
Cc1ccc(C)c(S(=O)(=O)n2nc(C)c(S(=O)(=O)N3CCCCCC3)c2C)c1,/,/,/,/,-21%
COc1ccc(CCNc2ncnc3c2nnn3C)cc1OC,/,/,/,/,-7%
COc1ccc(C(=S)N2CCN(c3ccccc3C)CC2)cc1,-1%,21µM*,-5%,-5,7%
Cc1ccc(CN2CCN(C3CCN(C(=O)c4ccc(C)cc4)CC3)C(=O)C2=O)cc1,/,/,/,/,-23%
O=C(NCc1ccccc1Cl)c1ccc2c(c1)N(Cc1ccccc1)C(=O)CS2,/,/,/,/,-8%
CCCCCCCC#Cc1ccccc1/C=N/S(=O)c1ccc(C)cc1 (centres undefined),4%,15µM*,-4%,-100*,3%
C=CCOC(=O)c1[nH]c2c(c1C)C(=O)CC(c1ccco1)C2 (centres undefined),2%,?,?,-61*,-2%
CCc1cccc(NC(=O)CC(c2ccc(OC)cc2)N2Cc3ccccc3C2=O)c1 (centres undefined),/,/,/,/,18%
CC1(C)CC(=O)C=C(Nc2ccc(O)c(C(=O)O)c2)C1,4%,-3%,-7%,-94*,-4%
